High-throughput results as filed in PubChem BioAssay.
Compounds with a hit are over-represented: about 1.6% of the library has one in this group of screens.
p53ts 39C kill: cytotoxicity in p53ts cells at nonpermissive temperature. H1299-p53A138V viability at 39C, ATP luminescence, 24 h. Potency, µM (highest dose often 46.1 µM), inactives show at the highest dose activity change, negative = cell killing, usual class: cytotoxic. AID 902. 130,000 compounds, 1.5% hits; also: potency is read from the fitted curve at half-maximal effect; % is scaled to controls: 0 for no effect and ±100 for the full control effect; nearly all actives have a fitted effect of over 55% in size
GFP derepression: epigenetic GFP locus derepression in mouse cells. mouse C127i GFP locus derepression, cytometry, 30 h. Potency, µM (series often up to 46.1 µM), for inactives: at the top dose GFP derepression (activation). 68,000 compounds, 0.09% hits; also: % of control where 0% means no effect
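Derepression screen: silenced CMV-GFP reporter in murine C127i cells, 30 h compound incubation at 37 C, washed cells imaged by laser-scanning cytometer to enumerate GFP-expressing objects of 20 to 120 um.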
Peg3 imprint: genomic imprint erasure induction | mouse ES Peg3-LacZ reporter, beta-gal luminescence, 40 h | AID 1948 | 110,000 compounds, 0.02% hits | Potency, µM (series often up to 60.7 µM), for the others: at the highest dose activity change, positive = activation, most hits filed as activators; also: potency is read from the fitted curve at half-maximal effect
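Gelatin-coated wells received 300 freshly trypsinized female ES cells with a Peg3LacZ-Neo reporter on the maternal allele, then incubated 40 hours at 37C. BetaGlo was added for 5 minutes at room temperature before a single luminescence read.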
HBB splice mod: alters splicing of the hemoglobin beta chain. HBB splicing reporter cell assay, activation; EGFP reporter with mutant IVS2-654 intron; response scale: normalised to 500 nM splice-correcting PNA. Potency, µM (top dose mostly 46.1 µM), for the others: at the highest dose activation, most hits filed as activators. 65,000 compounds, 0.06% hits. AID 925; also: potency is read from the fitted curve at half-maximal effect; 0% is about no effect
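HeLa cells stably expressing EGFP interrupted by mutant beta-globin intron 2 (IVS2-654), 500/well in 2% FCS. Treated with compound for 2 days at 37C. Splicing correction scored as total well GFP intensity (488 nm excitation, 500-520 nm emission); 500 nM antisense PNA served as control.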
p53ts 32C tox: cytotoxicity in p53ts cells at permissive temperature. H1299-p53A138V at 32C, ATP luminescence viability, 24 h. Potency, µM (top dose mostly 46.1 µM), for inactives: top-dose activity change, negative = cytotoxicity, usual class: cytotoxic. 130,000 compounds, 0.93% hits. AID 924;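 also: potency is read from the fitted curve at half-maximal effect; 0% = DMSO and -100% = full killing by reference compound; nearly all actives have a fitted effect of over 55% in size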
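Cells: H1299 p53ts (A138V), 600/well, pre-incubated 16–30 h at 37C. Cpd up to 46 uM, 24 h, 32C. Readout: ATPlite luminescence, 20 min RT. Normalization: DMSO vs tamoxifen 100 uM. AC50 by Hill equation.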
UbGFP stabilizer: ubiquitin-GFP accumulation via proteasome inhibition | AID 526 | Potency, µM (highest dose often 45.9 µM), for inactives: at the top dose activation (GFP accumulation), actives largely listed as activators | Ubiquitin-GFP reporter cells, proteasome inhibition, GFP fluorescence; response scale: untreated = 0%, 10 µM MG-132 = 100% | 67,000 tested, under 10 active; active = well fitted activation curve with a large enough effect, not every such curve was filed as active; inconclusive = small, poorly fitted or top-dose-only effect, or another doubt; inactive = no such curve, though single readings can be large or run the other way; also: potency is read from the fitted curve at half-maximal effect
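Proteasome block read as GFP accumulation: ubiquitin(G76V)-GFP U2OS cells exposed to compound (2.9 nM–46 uM) for 4 hr at 37 C. Normalization used untreated cells as 0% and 10 uM MG-132 as 100%; concentration-response curves fitted.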
The depositor's hits bear a star; ? = inconclusive; / = no result shown; ! = not confirmed by another sample; [ ] = remark or other dose. Unless noted, calls follow the shape of the dose curve; as a rule, active = well fitted curve in the direction sought with a large enough effect; inconclusive = small, poorly fitted or top-dose-only effect, or another doubt; inactive = no such curve, though single readings can be large; an effect the other way counts as inactive or inconclusive.

SMILES | p53ts 39C kill | GFP derepression | Peg3 imprint | HBB splice mod | p53ts 32C tox | UbGFP stabilizer
O=C(CSc1nnc(-c2ccccc2)o1)Nc1ccccc1F | 10µM* | -2.3% | -92.9% | -0.6% | 12.6µM* | -2.9%
CCC1CCCCN1S(=O)(=O)c1ccc(C(=O)Nc2sc3c(c2C(N)=O)CCC3)cc1 (stereo not given) | 9.2% | / | -10.3%[10.9 µM] | / | 14.6% | /
CCOc1ccc(CCNC(=O)Cn2c(-c3cccs3)cc3cc(F)ccc32)cc1OCC | 7.94µM* | / | -9.9%[10.9 µM] | / | -17.0% | /
COC(=O)Nc1nnc(-c2ccccc2Cl)s1 | 12.6µM* | 2.6% | ? | 0.8%[0.369 µM] | 10µM* | -0.9%
Cc1cccc2nc(Cn3c(=O)n(CCCC(=O)NCc4ccco4)c(=O)c4ccccc43)cc(=O)n12 | -15.7% | -1.0% | -29.0% | -4.0% | -3.6% | 12.4%
CCOc1ccc(C(=O)Nc2ccc3c(c2)OCO3)cc1OCC | 1.4% | 2.7% | -11.8% | 1.1% | 4.7% | 3.4%
COc1cccc(-c2nnc(NC(=O)c3ccc(S(=O)(=O)N4CC(C)OC(C)C4)cc3)o2)c1 (stereo not given) | 12.6µM* | -1.9% | -43.1% | -4.9% | -10.3% | -9.5%
Cc1cc(Br)ccc1NC(=O)CNC(=O)CN1C(=O)NC2(CCCCCC2)C1=O | -10.8% | -0.1% | -5.9% | -0.4% | -4.2% | -7.5%
Cc1nc2ccccc2c(=O)n1NC(=O)C1CCCCC1 | 6.2% | -4.3% | -6.2% | 0.9% | -3.7% | -2.5%
CCOc1cccc(NC(=O)C2CC(=O)N(C)C(=Nc3ccc(OC)cc3)S2)c1 (stereo not given) | -23.4% | / | -16.4%[10.9 µM] | / | 0.2% | /
CC(CCc1ccccc1)NCC(O)c1ccc(O)c(C(N)=O)c1 (stereo not given) | 2.9% | 2.3%[20.6 µM] | -13.3% | / | 0.8% | /
Cc1cc(Br)cc(C)c1NC(=O)c1cnc2ccccn2c1=O | -26.7% | / | 2.9%[10.9 µM] | / | 2.0% | /
Cc1cc(C)c2c(-c3ccc(-c4ccc(C(F)(F)F)cc4)cc3)cc(=O)oc2c1 | / | / | -8.3% | / | / | /
CC1CCN(S(=O)(=O)c2ccc3[nH]cc(C(=O)NCc4ccc(F)cc4)c(=O)c3c2)CC1 | -4.3% | / | -8.9%[10.9 µM] | / | 3.3% | /
Cc1cccc(NC(=O)CSc2nnc3[nH]c(=O)cc(C)n23)c1C | 10.0% | / | 14.3%[10.9 µM] | / | -7.0% | /
Cc1nc(NC(=O)c2ccc(Br)s2)sc1C(=O)N(C)C | ? | -2.7% | -47.5% | -1.2% | 12.6µM* | 8.0%
COc1ccc(Nc2c3c(nc4ccc(NC(=O)c5cc(Cl)ccc5OC)cc24)CCCC3)cc1OC | 5.01µM* | / | -36.7%[10.9 µM] | / | 5.62µM* | /
CNc1nc(-c2ccc(N(C)C)cc2)nc2ccccc12 | 10µM* | 13.7%[9.22 µM] | -38.5% | ? | 12.6µM* | -4.0%
CC(=O)c1cccc(NC(=O)c2cc3ccccn3n2)c1 | 12.6µM* | 1.9% | -71.6% | -0.5% | 12.6µM* | -8.8%
CCOC(=O)c1sc2nc(C)cc(C)c2c1N | -16.8% | / | / | / | -12.2% | /
COc1ccc(C(=O)NCC(c2ccc(N(C)C)cc2)N2CCc3ccccc32)cc1 (stereo not given) | 10µM* | / | -14.7%[10.9 µM] | / | -12.5% | /
COc1cccc(C(=O)/C=C/Nc2cc(C)ccc2O)c1 | ? | -2.7% | -36.8% | -0.5% | ? | 2.5%
CS(=O)(=O)N(CCc1ccccc1)CC(=O)NCc1ccc2c(c1)OCO2 | 3.6% | 0.0% | -6.6% | 0.4% | 8.9% | -3.9%
COc1ccc(-c2nnc(NC(=O)c3ccc(S(=O)(=O)N4CCc5ccccc5C4)cc3)o2)cc1 | ? | 3.6% | -6.5% | 1.4% | -17.7% | -1.8%
O=C(Nc1ccc2c(c1)OCCO2)c1ccc2nccnc2c1 | 3.98µM* | -0.2% | -80.6% | -2.9% | ? | 0.0%
Cc1ccc(C(=O)Nc2nc3ccccc3c(=O)s2)cc1 | 15.8µM* | 0.0% | / | / | 12.6µM* | 2.6%
CCN(CC)CCC[C@H](C)Nc1c2ccc(Cl)cc2nc2ccc(OC)cc12 | 10µM* | 12.6µM*! | -10.3%[16.8 µM] | 12.6µM* | 5.01µM* | 3.1%[20.5 µM]
CCCC[C@H](CC)CN=C(N)NC(N)=NCCCCCCN=C(N)NC(N)=NC[C@@H](CC)CCCC | 12.6µM* | -3.6%[20.6 µM] | -25.7%[16.8 µM] | -0.8%[20.6 µM] | -21.2%[20.6 µM] | -6.7%[20.5 µM]
O=C(CSc1nnc2[nH]c(=O)cc(-c3ccccc3)n12)Nc1ccc(F)cc1F | 3.16µM* | / | 3.7%[10.9 µM] | / | ? | /
CC1CCCN(S(=O)(=O)c2ccc(C(=O)Nc3nnc(-c4ccccc4Cl)o3)cc2)C1 (stereo not given) | -23.4% | 1.8% | -16.3% | -0.5% | -19.1% | -2.1%
